Results filed as inconclusive are left out. Unmarked numbers belong to inactive results. Calls come from the whole dose curve; as a rule, active = well fitted inhibition curve with a large enough effect; inconclusive = small, poorly fitted or top-dose-only effect; inactive = flat fitted curve, though single readings scatter.
% is set by controls: 0 for no effect and ±100 for the full control effect.

Chain of Calcium and integrin-binding protein 1 (Homo sapiens) (Q99828 whole entry, looked up): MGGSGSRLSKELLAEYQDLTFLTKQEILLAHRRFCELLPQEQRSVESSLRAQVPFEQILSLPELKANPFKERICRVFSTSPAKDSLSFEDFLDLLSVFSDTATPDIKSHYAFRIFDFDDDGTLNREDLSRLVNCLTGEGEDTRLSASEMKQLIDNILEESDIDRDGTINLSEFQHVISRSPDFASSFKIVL

The target of this test is Calcium and integrin-binding protein 1 (Homo sapiens) (UniProt Q99828). The experiment in a line: Primary qHTS for Identification of Calcium Integrin Binding Protein 1 (CIB1) Competitor (AID 1508620). Note: top concentration of the series differs between compounds. To be noted: CIB1-GST / FITC-alphaIIb peptide fluorescence polarization; series mostly up to 114 µM; activity change, negative = inhibition: at the top concentration. Summed up:
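Fluorescence polarization competition: GST-tagged CIB1 (1 uM final) preincubated with compound 15 min at room temperature, then FITC-labelled alphaIIb peptide (100 nM final) added. After 15 min at room temperature, polarization read at Ex 480/Em 540.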
A general note: Quantitative high-throughput screening tests each substance at several concentrations.
On to `C=CC[C@]12C[C@@H](OC)C(=O)C(OC)=C1O[C@@H](c1cc(OC)c3c(c1)OCO3)[C@@H]2C`, for which the “activity change, negative = inhibition” value was 2.02% [at 57.7 µM].
For the molecule `CC1(C(=O)O)CCCC2(C)C3CCC4CC3(CCC12)CC4=O` (centres undefined), the “activity change, negative = inhibition” value was 3.97%.
The same measure for `COC(=O)C[C@H]1[C@]2(C)C3=C(C)[C@H](c4ccoc4)C[C@H]3O[C@@H]2[C@H](OC(C)=O)C2[C@](C)(C(=O)OC)C=CC(=O)[C@@]21C` (some centres undefined): 0.407% [at 57.7 µM]; for `COc1c(/C=C/C(C)(C)O)ccc2c1C(=O)OCc1cc(C)cc(O)c1O2`: -3.4% [at 57.7 µM].

Values taken from PubChem BioAssay (NCATS).
